Results filed as inconclusive are left out. Entries that show only a call come without a potency. The source holds several records for some structures; these can differ, active in one and inactive in another. Unmarked numbers belong to inactive results. Activity calls are given as the source filed them. Calls follow the shape of the dose curve; as a rule, active = well fitted cell-killing curve with a large enough effect in the repeat runs; inconclusive = weak or mixed curves, or effect the other way; inactive = flat fitted curve, though single readings scatter. Positions of bridges follow the written chain, without caps; N, C: chain ends. Non-standard residues stand in square brackets, D forms with d. Residues, ends and D or L forms follow the SMILES beside them. hArg = N=C(N)NCCCC[C@H](N)C(=O)O; Mpa = O=C(O)CCS
Potency is read from the fitted curve at half-maximal effect.

This experiment in a line: qHTS assay to identify small molecule that activate the aryl hydrocarbon receptor (AhR) signaling pathway - cell viability counter screen (AID 743086). Also: nearly all actives have a fitted effect of over 45% in size.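 As to viability change, negative = cytotoxic: HepG2 liver cells carrying the AhR DRE luciferase reporter.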 The conditions noted are these: HepG2-AhR-luc viability, CellTiter-Fluor, 24 h; series mostly up to 70.3 µM. An excerpt:
U.S. Tox21 Program National Center for Advancing Translational Sciences [NCATS] NIH Chemical Genomics Center [NCGC] U.S. Environmental Protection Agency [EPA] National Institutes of Environmental Health Sciences [NIEHS] National Toxicology Program [NTP] U.S. Food and Drug Administration [FDA] Tox21 Assay overview: The Aryl hydrocarbon Receptor (AhR), a member of the family of basic helix-loop-helix transcription factors, is crucial to adaptive responses to environmental changes. AhR mediates cellular responses to environmental pollutants such as aromatic hydrocarbons through induction of phase I and II enzymes but also interacts with other nuclear receptor signaling pathways A cell based HepG2-AhR-luc assay (HG2L7.5c1 cell line, developed by Dr. Michael S. Denison, University of California at Davis) was used to assess the activation of AhR. HepG2 (human hepatocellular carcinoma) cells were stably transfected with an Ah receptor-responsive firefly luciferase reporter gene plasmid containing 20 dioxin responsive elements and luciferase reporter gene. Increased luciferase activity can be used to identify the compounds that induce AhR activation. The cytotoxicity of the compounds screened against the HepG2-AhR-luc cell line was tested in parallel by measuring the cell viability using CellTiter-Fluor assay in the same wells.
Tox21 Assay Protocol Summary: 4000 cells in 5 uL/well were dispensed into white wall/solid bottom 1536-well plates using a Multidrop Combi (Thermo Fisher Scientific Inc., Waltham, MA) dispenser. After the assay plates were incubated at 37C for 5 h, 23 nL of compound or DMSO vehicle was transferred to the assay plates by a pintool station (Kalypsys, San Diego, CA). The plates were incubated at 37C for 24 hr. For cell viability measurement, 1 ul/well of CellTiter-Fluor reagent (Promega, Madison, WI) was added into the assay plates using a Flying Reagent Dispenser (FRD) (Aurora Discovery, CA),and then the assay plates were incubated at 37C for 30 min. The fluorescence intensity in the plates was measured using a ViewLux plate reader (PerkinElmer, Shelton, CT), followed by the addition of 4 uL of ONE-Glo Luciferase Assay reagent (Promega) using an FRD (Aurora Discovery). After the assay plates were incubated at room temperature for 30 min, luminescence intensity was measured using a ViewLux plate reader (Perkin Elmer).
Turning to `CC(C)OC(=O)CCC(=O)OC(C)C`, the Potency result was “inactive”. Same read-out and setting: in the case of `CCOC(=O)CC1(C)OCC(C)O1` (stereo not given) it was “inactive”; in that of `C[Si]1(C)O[Si](C)(C)O[Si](C)(C)O[Si](C)(C)O[Si](C)(C)O1`, “inactive”; in that of `C=CC(=O)CCCCC`, “inactive”. For the molecule `O=Cc1ccccc1Cl`, the Potency result was “inactive”.

Consider `O/N=C/C=N/O`, for which the Potency result was “inactive”. On the same count and under the same terms, in the case of `ONc1ccccc1` it was “inactive”; in that of `NCC1(Cc2noc(=O)[nH]2)CCCCC1`, “inactive”; in that of `CC(=O)C1C(=O)C=C(C)OC1=O` (stereo not given), “inactive”.

Take `c1ccc(B(c2ccccc2)c2ccccc2)cc1`: the Potency entry was “inactive”. Take `CC1c2ccccc2CN1NC(=O)c1ccc(Cl)c(S(N)(=O)=O)c1` (stereo not given): the Potency result was “inactive”. Consider `O=C1OCCO1`, for which the Potency result is “inactive”. `[O]=[Mo](=[O])=[O]`: the Potency entry was “inactive”.

On to `Cc1ccccc1C(N)=O`, for which the Potency result was “inactive”. As for `NC(=O)[C@@H]1CSSCCC(=O)N[C@@H](CCCCN=C(N)N)C(=O)NCC(=O)N[C@@H](CC(=O)O)C(=O)N[C@@H](Cc2c[nH]c3ccccc23)C(=O)N2CCC[C@H]2C(=O)N1` ([Mpa][hArg]GDWPC-NH2; disulfide 1-7), the Potency result was “inactive”. In the case of `CCOCCOCC`, the Potency entry was “inactive”. With `O=C(CN1CCNCC1)NC1CCCCC1`, the Potency entry is “inactive”.

Regarding `O=C1c2ccccc2C(=O)c2cc(Cl)ccc21`, the viability change, negative = cytotoxic was 10.5% [at 8.47 µM]. Turning to `Cc1c(NC(=O)c2cccnc2)c(=O)n(-c2ccccc2)n1C`, the Potency entry is “inactive”. The same measure, in the same setting: in the case of `CC1(C)[C@H]2CC[C@](C)(C2)[C@H]1O` it was “inactive”; in that of `CCCCCCCCCCCCCCC(=O)NC(CO)CCCCCCCCCCCCCC` (stereo not given), “inactive”; in that of `O=C=NCC1CCCC(CN=C=O)C1` (stereo not given), “inactive”. Still for that read-out and setting: in the case of `CSc1cnccn1` it was “inactive”; in that of `O=Cc1cc2ccccc2o1`, “inactive”; in that of `C[C@]12CCC(=O)C=C1CC[C@H]1[C@@H]3CC[C@](O)(C(=O)CO)[C@@]3(C)C[C@H](O)[C@@]12F`, “inactive”. Consider `CCc1occc(=O)c1O`, for which the Potency entry was “inactive”. On the same count and under the same terms, in the case of `CC(N)CCCC(C)(C)O` (stereo not given) it was “inactive”; in that of `NCc1ccc(S(N)(=O)=O)cc1`, “inactive”; in that of `O=C1CCC(=O)N1Cl`, “inactive”.

As to `COC(=O)c1cccc(Cl)c1`, the Potency result was “inactive”. The same measure, in the same setting: in the case of `CCC(=O)c1c(O)cc(O)cc1O` it was “inactive”.

Take `O=S(=O)(O)c1ccc2c(N=Nc3ccc(S(=O)(=O)O)c4ccccc34)c(O)c(S(=O)(=O)O)cc2c1`: the viability change, negative = cytotoxic was -5.27% [at 8.47 µM] and the Potency was 13.3 µM (active). With `O=C(O)c1cc2ccccc2nc1C(=O)O`, the Potency entry is “inactive”. The same measure, in the same setting: under `c1ccc(-c2nn[nH]n2)cc1` stands “inactive”. The same measure, in the same setting: under `CCCCCCCCCCCCCCCCCCOCCO` stands “inactive”; under `CCC(=O)CC`, “inactive”. On the same count and under the same terms, in the case of `O=C1CCCCO1` it was “inactive”; in that of `CC(C)OC(=O)OCOP(=O)(CO[C@H](C)Cn1cnc2c(N)ncnc21)OCOC(=O)OC(C)C`, “inactive”. On to `CC(=O)CCc1ccc(OC(C)=O)cc1`, for which the Potency result is “inactive”.
